Experimental data published in PubChem BioAssay (NCATS).
Records with an inconclusive call do not appear. Where a call stands in place of a potency, no number is given. Active and inactive are the calls of the source. Unless noted, calls come from the whole dose curve; as a rule, active = well fitted curve in the direction sought with a large enough effect; inconclusive = small, poorly fitted or top-dose-only effect, or another doubt; inactive = no such curve, though single readings can be large; an effect the other way counts as inactive or inconclusive.

Tests used:
[1] = biological target: Calcium and integrin-binding protein 1 (Homo sapiens) (UniProt Q99828); assay: Validation qHTS for Identification of Calcium Integrin Binding protein 1 (CIB1) Competitor (AID 1508618); conditions: CIB1-GST / FITC-alphaIIb peptide fluorescence polarization; series mostly up to 114 µM
Calcium and integrin-binding protein 1 (Homo sapiens), sequence (Q99828 whole entry, looked up): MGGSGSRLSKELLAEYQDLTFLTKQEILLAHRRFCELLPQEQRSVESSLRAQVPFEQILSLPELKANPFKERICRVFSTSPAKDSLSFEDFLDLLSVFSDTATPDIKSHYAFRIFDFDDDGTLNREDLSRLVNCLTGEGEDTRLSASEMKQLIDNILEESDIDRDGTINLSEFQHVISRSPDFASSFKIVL
Method in brief: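 CIB1-GST (1 uM final) in 5 mM HEPES pH 7.4, 125 mM NaCl, 5 mM CaCl2, 0.01% Tween20 was preincubated 15 min at room temperature with compound (up to 114 uM), then FITC-alphaIIb peptide (100 nM) added for 15 min; fluorescence polarization read.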

[2] = Primary qHTS for small molecule stabilizers of the endoplasmic reticulum resident proteome: Secreted ER Calcium Modulated Protein (SERCaMP) assay (AID 1508630); conditions: SH-SY5Y GLuc-SERCaMP (Gaussia luciferase released on ER calcium loss) secretion, thapsigargin, luminescence; series mostly up to 38.4 µM
Method in brief: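 GLuc-SERCaMP-expressing SH-SY5Y cells, pretreated 16 h with compound, are challenged with thapsigargin to empty ER calcium stores; after 4 h, coelenterazine is added directly to the medium and luminescence is imaged.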

[3] = biological target: Papain (Carica papaya) (UniProt P00784); assay: Primary qHTS assay for inhibitors of the protease papain (AID 1645873); conditions: papain Z-FR-AMC cleavage, AMC fluorescence; series mostly up to 49.8 µM;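 note: papain turnover of Z-FR-AMC read as the AMC fluorescence gain over 10 min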; note: potency is the fitted concentration of half-maximal effect
Papain (Carica papaya), sequence (P00784 whole entry, looked up): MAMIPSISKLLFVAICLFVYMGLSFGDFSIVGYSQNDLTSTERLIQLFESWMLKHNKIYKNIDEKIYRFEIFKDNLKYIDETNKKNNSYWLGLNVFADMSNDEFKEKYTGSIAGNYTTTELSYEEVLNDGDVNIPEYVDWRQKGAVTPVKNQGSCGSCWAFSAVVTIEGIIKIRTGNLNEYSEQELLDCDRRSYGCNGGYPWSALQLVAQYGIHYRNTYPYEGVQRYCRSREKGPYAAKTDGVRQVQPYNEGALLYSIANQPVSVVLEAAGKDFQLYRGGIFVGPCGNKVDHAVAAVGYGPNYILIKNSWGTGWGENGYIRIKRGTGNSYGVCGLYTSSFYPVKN

[4] = biological target: Catechol O-methyltransferase (Homo sapiens) (UniProt P21964); assay: Confirmatory Screen for Target Class Profiling of Small Molecule Inhibitors of Methyltransferases (AID 1745852; calls by dose curve; note: potency is the fitted concentration of half-maximal effect); conditions: MTase-Glo luminescence, SAH detection, recombinant enzyme; measured here: COMT max response; stronger effect = lower value
Catechol O-methyltransferase (Homo sapiens), sequence (P21964 whole entry, looked up): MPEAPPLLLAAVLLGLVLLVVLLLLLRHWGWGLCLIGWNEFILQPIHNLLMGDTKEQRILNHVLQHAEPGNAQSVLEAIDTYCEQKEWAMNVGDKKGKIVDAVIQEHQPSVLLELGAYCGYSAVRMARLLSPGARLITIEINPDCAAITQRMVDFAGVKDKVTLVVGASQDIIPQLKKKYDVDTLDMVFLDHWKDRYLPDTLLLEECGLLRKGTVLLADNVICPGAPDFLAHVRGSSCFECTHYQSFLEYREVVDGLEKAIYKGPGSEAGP

[5] = biological target: Guanidinoacetate N-methyltransferase (Homo sapiens) (UniProt Q14353); assay: as above; conditions: MTase-Glo luminescence, SAH detection, recombinant enzyme; activity change, negative = inhibition: at 57.3 µM (top of the series)
[6] = biological target: Nicotinamide N-methyltransferase (Homo sapiens) (UniProt P40261); assay: as above; conditions: MTase-Glo luminescence, SAH detection, recombinant enzyme; measured here: NNMT max response; stronger effect = lower value
Nicotinamide N-methyltransferase (Homo sapiens), sequence (P40261 whole entry, looked up): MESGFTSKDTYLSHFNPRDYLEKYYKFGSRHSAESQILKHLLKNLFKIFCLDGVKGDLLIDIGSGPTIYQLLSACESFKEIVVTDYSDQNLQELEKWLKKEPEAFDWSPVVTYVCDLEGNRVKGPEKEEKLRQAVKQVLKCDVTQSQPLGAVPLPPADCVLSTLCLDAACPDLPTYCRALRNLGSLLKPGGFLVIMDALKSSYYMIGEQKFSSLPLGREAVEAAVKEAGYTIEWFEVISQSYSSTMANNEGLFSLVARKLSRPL

[7] = biological target: Phenylethanolamine N-methyltransferase (Homo sapiens) (UniProt P11086); assay: as above; conditions: MTase-Glo luminescence, SAH detection, recombinant enzyme; measured here: PNMT max response; stronger effect = lower value
Phenylethanolamine N-methyltransferase (Homo sapiens), sequence (P11086 whole entry, looked up): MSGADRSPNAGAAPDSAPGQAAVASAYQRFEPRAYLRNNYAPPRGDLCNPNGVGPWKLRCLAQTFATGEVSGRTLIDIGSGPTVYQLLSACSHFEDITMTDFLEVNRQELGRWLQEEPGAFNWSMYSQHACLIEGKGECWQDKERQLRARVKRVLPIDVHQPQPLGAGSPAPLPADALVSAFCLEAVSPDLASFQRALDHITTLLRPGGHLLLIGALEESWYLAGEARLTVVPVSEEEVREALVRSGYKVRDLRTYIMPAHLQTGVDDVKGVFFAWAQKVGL

[8] = biological target: Rap guanine nucleotide exchange factor 3 (Homo sapiens) (UniProt O95398); assay: Confirmatory qHTS for agonist of cAMP-regulated guanine nucleotide exchange factor 3 (EPAC1) (AID 1645881); conditions: EPAC1 Rap1B BODIPY-GDP exchange fluorescence; series mostly up to 154 µM; note: nearly all actives have a fitted effect of over 75% in size; note: potency is the fitted concentration of half-maximal effect
Rap guanine nucleotide exchange factor 3 (Homo sapiens), sequence (O95398 whole entry, looked up): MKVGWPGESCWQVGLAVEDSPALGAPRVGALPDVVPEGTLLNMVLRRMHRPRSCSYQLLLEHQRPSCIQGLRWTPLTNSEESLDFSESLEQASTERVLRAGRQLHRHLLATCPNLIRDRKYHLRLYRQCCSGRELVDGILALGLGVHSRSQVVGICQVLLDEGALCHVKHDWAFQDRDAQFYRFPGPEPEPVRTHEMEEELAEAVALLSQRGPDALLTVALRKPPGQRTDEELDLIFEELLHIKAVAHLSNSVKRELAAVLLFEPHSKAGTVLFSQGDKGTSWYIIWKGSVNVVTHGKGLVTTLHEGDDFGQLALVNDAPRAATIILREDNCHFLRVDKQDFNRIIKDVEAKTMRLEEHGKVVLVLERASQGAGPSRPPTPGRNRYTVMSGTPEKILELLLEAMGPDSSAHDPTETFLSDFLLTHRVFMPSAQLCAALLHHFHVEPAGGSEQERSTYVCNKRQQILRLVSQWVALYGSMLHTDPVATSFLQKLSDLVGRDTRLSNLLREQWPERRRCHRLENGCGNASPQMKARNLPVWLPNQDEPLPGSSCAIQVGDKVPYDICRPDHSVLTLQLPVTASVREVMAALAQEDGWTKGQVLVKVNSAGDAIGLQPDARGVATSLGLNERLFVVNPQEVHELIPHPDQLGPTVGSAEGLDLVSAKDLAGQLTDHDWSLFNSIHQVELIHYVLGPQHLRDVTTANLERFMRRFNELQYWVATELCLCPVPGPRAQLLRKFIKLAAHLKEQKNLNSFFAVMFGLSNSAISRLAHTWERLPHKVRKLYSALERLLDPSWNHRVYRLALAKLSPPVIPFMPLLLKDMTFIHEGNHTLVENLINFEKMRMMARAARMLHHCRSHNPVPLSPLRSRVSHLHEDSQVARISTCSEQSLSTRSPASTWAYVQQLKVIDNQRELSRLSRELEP

[9] = biological target: Rap guanine nucleotide exchange factor 4 (Homo sapiens) (UniProt Q8WZA2); assay: Confirmatory qHTS for agonist of cAMP-regulated guanine nucleotide exchange factor 4 (EPAC2) (AID 1645884); conditions: EPAC2 GEF activity, Rap1B-BODIPY-GDP fluorescence; series mostly up to 154 µM;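 note: nucleotide exchange releases bodipy-GDP from Rap1 and this lowers its fluorescence; nearly all actives have a fitted effect of over 65% in size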; note: potency is the fitted concentration of half-maximal effect
Rap guanine nucleotide exchange factor 4 (Homo sapiens), sequence (Q8WZA2 whole entry, looked up): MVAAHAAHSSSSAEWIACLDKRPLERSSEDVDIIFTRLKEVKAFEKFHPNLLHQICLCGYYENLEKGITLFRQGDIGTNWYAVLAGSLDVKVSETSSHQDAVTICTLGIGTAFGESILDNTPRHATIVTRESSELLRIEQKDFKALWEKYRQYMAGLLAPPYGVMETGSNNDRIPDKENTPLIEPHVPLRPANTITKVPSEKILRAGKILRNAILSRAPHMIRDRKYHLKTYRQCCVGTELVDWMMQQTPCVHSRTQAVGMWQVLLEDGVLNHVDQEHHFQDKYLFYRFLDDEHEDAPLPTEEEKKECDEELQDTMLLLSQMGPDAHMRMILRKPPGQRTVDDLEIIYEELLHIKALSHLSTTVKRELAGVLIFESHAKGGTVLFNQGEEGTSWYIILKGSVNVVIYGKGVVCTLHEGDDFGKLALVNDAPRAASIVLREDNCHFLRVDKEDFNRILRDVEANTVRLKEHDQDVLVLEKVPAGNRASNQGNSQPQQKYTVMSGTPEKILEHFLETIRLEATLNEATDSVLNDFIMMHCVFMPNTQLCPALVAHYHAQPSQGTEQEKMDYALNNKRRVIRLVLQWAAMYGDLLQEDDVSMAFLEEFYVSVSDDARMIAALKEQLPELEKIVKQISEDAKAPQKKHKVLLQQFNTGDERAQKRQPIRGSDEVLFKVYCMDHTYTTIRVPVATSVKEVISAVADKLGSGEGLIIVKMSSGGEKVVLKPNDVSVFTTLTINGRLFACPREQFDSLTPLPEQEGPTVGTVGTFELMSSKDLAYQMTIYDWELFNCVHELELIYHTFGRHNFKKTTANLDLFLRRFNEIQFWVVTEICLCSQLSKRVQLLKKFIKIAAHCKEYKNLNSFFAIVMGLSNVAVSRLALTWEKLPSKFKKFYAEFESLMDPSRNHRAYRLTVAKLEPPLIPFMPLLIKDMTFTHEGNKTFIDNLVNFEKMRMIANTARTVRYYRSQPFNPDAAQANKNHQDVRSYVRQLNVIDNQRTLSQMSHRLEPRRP

[10] = biological target: Rap guanine nucleotide exchange factor 4 (Homo sapiens) (UniProt Q8WZA2); assay: Confirmatory qHTS for antagonist of cAMP-regulated guanine nucleotide exchange factor 4 (EPAC2) (AID 1645885); conditions: EPAC2 Rap1B-BODIPY-GDP exchange fluorescence, biochemical; series mostly up to 114 µM; note: potency is the fitted concentration of half-maximal effect; nearly all actives have a fitted effect of over 25% in size
[11] = biological target: Rap guanine nucleotide exchange factor 3 (Homo sapiens) (UniProt O95398); assay: Confirmatory qHTS for antagonist of cAMP-regulated guanine nucleotide exchange factor 3 (EPAC1) (AID 1645880); conditions: EPAC1 Rap1B-BODIPY-GDP exchange, fluorescence; series mostly up to 115 µM; note: potency is the fitted concentration of half-maximal effect; nearly all actives have a fitted effect of over 55% in size
Method in brief: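 Nucleotide exchange uses 100 nM EPAC1, 250 nM RAP1B-BODIPY-GDP and 50 uM GDP, with compounds in a concentration-titration series. After 5 min at room temperature, fluorescence (480 nm ex/540 nm em) is read every 5 min for 30 min. Data are normalized to control ATA and DMSO.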

For Cc1cccc(C)c1OCC(N)C(C)C (stereo unspecified), the Potency [1] was “inactive”, the Potency [2] was “inactive” and the Potency [3] was “inactive”.
In the case of CCCCCC[C@@H]([C@@H](C)O)n1cnc2c(N)ncnc21, the Potency [1] is reported as “inactive”, the Potency [2] is reported as “inactive” and the Potency [3] is reported as “inactive”.
For N[C@H](C(=O)O)[C@H]1C[C@@H]1C(=O)O, the Potency [1] was “inactive”, the Potency [2] was “inactive” and the Potency [3] was “inactive”.
With NC(N)=NC(N)=Nc1cccc(Cl)c1 the Potency [1] was “inactive”, the Potency [2] was “inactive” and the Potency [3] was “inactive”.
For COC(=O)C(N)Cc1ccc(Cl)cc1 (stereo unspecified), the Potency [1] was “inactive”, the Potency [2] was “inactive” and the Potency [3] was “inactive”.
For O=C(O)c1cccnc1C(=O)O, the Potency [1] was “inactive”, the Potency [2] was “inactive” and the Potency [3] was “inactive”.
For Nc1nc2ccc(Cl)cc2c2nc(-c3ccco3)nn12, the Potency [1] was “inactive”, the Potency [2] was “inactive” and the Potency [3] was 22.4 µM (active).
With CC[N+](CC)(CC)CC(=O)Nc1c(C)cccc1C the Potency [1] was “inactive”, the Potency [2] was “inactive” and the Potency [3] was “inactive”.
With Oc1cc2c(cc1O)C(c1ccccc1)CNCC2 (stereo unspecified) the Potency [1] was “inactive”, the Potency [2] was “inactive” and the Potency [3] was “inactive”.
In the case of CCCCCCCCCCCCCCCCCCOC[C@H](COP(=O)([O-])OCC[N+](C)(C)C)OC, the Potency [1] is reported as “inactive”, the Potency [2] is reported as “inactive” and the Potency [3] is reported as “inactive”.
In the case of CC(N)=O, the Potency [1] is reported as “inactive”, the Potency [2] is reported as “inactive” and the Potency [3] is reported as “inactive”.
In the case of CNCCNS(=O)(=O)c1cccc2cnccc12, the Potency [1] is reported as “inactive”, the Potency [2] is reported as “inactive” and the Potency [3] is reported as “inactive”.
With C[C@H]1CC2C3CCC4=CC(=O)C=C[C@]4(C)[C@@]3(Cl)[C@@H](O)C[C@]2(C)[C@@]1(O)C(=O)CO (stereo partly specified) the Potency [1] was “inactive”, the Potency [2] was “inactive” and the Potency [3] was “inactive”.
For NOCC(=O)O, the Potency [1] was “inactive”, the Potency [2] was “inactive” and the Potency [3] was “inactive”.
In the case of O=c1ccn([C@@H]2O[C@H](COP(=O)(O)OP(=O)(O)O)[C@@H](O)[C@H]2O)c(=O)[nH]1, the Potency [1] is reported as “inactive”, the Potency [2] is reported as “inactive” and the Potency [3] is reported as “inactive”.
For COCc1nc2c([nH]1)c(=O)n(C)c(=O)n2CC(C)C, the Potency [1] was “inactive”, the Potency [2] was “inactive” and the Potency [3] was “inactive”.
For C[C@@H](NCCc1ccc(O)cc1)[C@@H](O)c1ccc(O)cc1, the Potency [1] was “inactive”, the Potency [2] was “inactive” and the Potency [3] was “inactive”.
For CC(C)C[C@H](NC(=O)C1OC1C(=O)O)C(=O)NCCCCN=C(N)N (stereo partly specified), the Potency [1] was “inactive”, the Potency [2] was “inactive” and the Potency [3] was “inactive”.
In the case of CC(=O)NNC(=O)N1Cc2ccccc2Oc2ccc(Cl)cc21, the Potency [1] is reported as “inactive”, the Potency [2] is reported as “inactive” and the Potency [3] is reported as “inactive”.
For COc1ccccc1N1CCN(CCCCN2C(=O)c3ccccc3C2=O)CC1, the Potency [1] was “inactive”, the Potency [2] was “inactive” and the Potency [3] was “inactive”.
With CCN(CC)CCOC(=O)c1cc(Cl)c(N)cc1OC the Potency [1] was “inactive”, the Potency [2] was “inactive” and the Potency [3] was “inactive”.
For Cc1ccc([N+](=O)[O-])cc1S(=O)(=O)N(C)C, the Potency [1] was “inactive”, the Potency [2] was “inactive” and the Potency [3] was “inactive”.
With Cc1nc2c(OCc3ccccc3)cccn2c1CC#N the Potency [1] was “inactive”, the Potency [2] was “inactive” and the Potency [3] was “inactive”.
In the case of OC[C@H]1NC[C@@H](O)[C@@H]1O, the Potency [1] is reported as “inactive”, the Potency [2] is reported as “inactive” and the Potency [3] is reported as “inactive”.
With CCCn1c(=O)c2c(ncn2C)n(CCC)c1=O the Potency [1] was “inactive”, the Potency [2] was “inactive” and the Potency [3] was “inactive”.
With CCN(CC)CCCCCCCCOC(=O)c1cc(OC)c(OC)c(OC)c1 the Potency [1] was “inactive”, the Potency [2] was “inactive” and the Potency [3] was “inactive”. For the same compound, the activity [4] was 8.45%, the activity change, negative = inhibition [5] was 4.66% and the activity [6] was -0.607%. It also gave an activity [7] of 0.819%.
With O=C(O)Cc1ccc(O)c(O)c1 the Potency [1] was “inactive”, the Potency [2] was “inactive” and the activity [4] was 122%. The activity change, negative = inhibition [5] was 5.19%, the activity [6] was 0.212% and the activity [7] was 4.32%.
In the case of CC(C)(CO)Cc1cc(C(C)(C)C)c(O)c(C(C)(C)C)c1, the Potency [1] is reported as “inactive”, the Potency [2] is reported as “inactive” and the Potency [3] is reported as “inactive”. For the same compound, the Potency [8] was “inactive”, the Potency [9] was “inactive” and the Potency [10] was 49.4 µM (active).
In the case of Nc1ncnc2c1nc(Sc1ccc(Cl)cc1)n2[C@H]1OC2COP(=O)(O)O[C@@H]2C1O (stereo partly specified), the Potency [1] is reported as “inactive”, the Potency [2] is reported as “inactive” and the Potency [3] is reported as “inactive”. For the same compound, the Potency [11] was 789 nM (active), the Potency [8] was 998 nM (active) and the Potency [9] was 1.77 µM (active). The Potency [10] was 1.97 µM (active).
For CC[C@@H]1Cc2cc(O)ccc2C2=C1c1ccc(O)cc1C[C@H]2CC, the Potency [1] was “inactive”, the Potency [2] was “inactive” and the Potency [3] was 5.01 µM (active). The activity [4] was 9.67%, the Potency [5] was 43.2 µM (active) and the activity [6] was -26.8%. The activity [7] was -50.4%.
With COc1cc(CNC(=O)CCCCCCC(C)C)ccc1O the Potency [1] was “inactive”, the Potency [2] was “inactive” and the Potency [3] was “inactive”.
